Screens from PubChem.
ELG1 DNA repair: blocks ELG1-dependent DNA repair in HEK293T cells; HEK293T ELG1-luciferase reporter, luminescence, 16 h; DNA damage induced by 5-fluorouridine; Potency, µM (top dose mostly 46.1 µM), without a hit: top-dose activity change, negative = inhibition, usual class: inhibitors; hit rate 2.3% among 330,000; AID 504467; note: potency is the fitted concentration of half-maximal effect; nearly all actives have a fitted effect of over 55% in size
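Quantitative HTS, concentration-response format. 2,000 cells/well co-treated with 5-fluorouridine and compound, 16 hr in 5% CO2 at 37 °C; ONE-Glo luminescence read after 30 min.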
TDP1 cell noCPT: qHTS for Inhibitors of human tyrosyl-DNA phosphodiesterase 1 (TDP1): qHTS in cells in absence of CPT; DT40 Tdp1-/- hTDP1 cells, no CPT, ATP luminescence, 48 h; hit rate 15% among 420,000; Potency, µM (titrated, usually from 46.2 µM), inactives show top-dose activity change, negative = growth inhibition, usual class: inhibitors; note: potency is the fitted concentration of half-maximal effect; nearly all actives have a fitted effect of over 55% in size
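No-CPT arm: Tdp1-/-;hTDP1 DT40 cells (400/well) plus compounds, incubated ≥48 hr at 37 °C. Readout CellTiter-Glo luminescence.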
Gal4-VP16 FLuc: inhibits Gal4-VP16 luciferase reporter, ROR gamma counter-screen. Drosophila S2 Gal4-VP16 UAS-luciferase, luminescence, 20 h. Potency, µM (doses to about 53.6 µM), inactives show top-dose activity, negative = inhibition, hits mostly inhibitors. hit rate 3.5% among 310,000;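 note: Gal4-VP16 expression switched on by copper sulfate through the metallothionein promoter; potency is the fitted concentration of half-maximal effect; nearly all actives have a fitted effect of over 50% in size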
IL-1B inflam inh: inhibitors of inflammasome signaling (IL-1 beta secretion); THP-1 LPS/ATP IL-1B secretion, AlphaLISA, 16 h; active compounds read low; activity change, % at 57.5 µM; hit rate 4.7% among 360,000; in the data active = activity change below about -50%; inconclusive = mostly about -30% to -49%
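Secreted IL-1B measured by AlphaLISA bead assay after 16 h compound exposure of THP-1 cells; compounds (final up to 57.5 uM) added 1 h before LPS (250 ng/mL) and ATP (1.25 mM) stimulation; lower signal means less secretion.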
RORg inh: inhibitors of mouse ROR gamma transcriptional activity; Potency, µM (top dose mostly 53.6 µM), without a hit: at the highest dose activity change, negative = inhibition, actives largely listed as inhibitors; AID 2551; hit rate 5.4% among 310,000; Drosophila S2 Gal4-RORgamma UAS-luciferase reporter, 20 h; note: potency is the fitted concentration of half-maximal effect; nearly all actives have a fitted effect of over 60% in size
Target sequence (P51450 whole entry, looked up, the tested form may be a part): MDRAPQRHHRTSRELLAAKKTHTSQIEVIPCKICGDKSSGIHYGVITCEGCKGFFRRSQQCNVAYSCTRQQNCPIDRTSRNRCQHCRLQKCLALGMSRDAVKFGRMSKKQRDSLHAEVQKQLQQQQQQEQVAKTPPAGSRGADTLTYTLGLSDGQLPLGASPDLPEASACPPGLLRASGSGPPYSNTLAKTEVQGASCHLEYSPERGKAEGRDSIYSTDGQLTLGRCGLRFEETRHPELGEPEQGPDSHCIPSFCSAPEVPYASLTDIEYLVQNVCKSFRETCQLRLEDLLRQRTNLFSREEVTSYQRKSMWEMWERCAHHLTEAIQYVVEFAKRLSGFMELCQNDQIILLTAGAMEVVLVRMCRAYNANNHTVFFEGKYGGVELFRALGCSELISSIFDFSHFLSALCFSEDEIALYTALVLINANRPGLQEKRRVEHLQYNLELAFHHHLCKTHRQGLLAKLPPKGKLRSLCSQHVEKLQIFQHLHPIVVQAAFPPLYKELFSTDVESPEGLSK
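Luciferase reporter read in Schneider cells carrying Gal4-RORγ (mouse) and UAS-Photinus luciferase; cells given compound 1 h before 700 uM copper sulfate induction, then incubated 20 h at ambient temperature.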
TDP1 cell CPT: DT40-hTDP1 cell growth loss with CPT; chicken DT40 Tdp1-/-;hTDP1 cells + 20 nM CPT, ATP luminescence, 48 h; Potency, µM (series often up to 46.2 µM), for the others: at the top dose activity change, negative = growth inhibition, hits mostly inhibitors; hit rate 12% among 420,000; note: potency is the fitted concentration of half-maximal effect; nearly all actives have a fitted effect of over 55% in size
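Cell growth measured by CellTiter-Glo luminescence after a minimum 48 h, 37 C compound exposure with 20 nM CPT in Tdp1-knockout DT40 cells stably expressing hTDP1, seeded 400/well; qHTS titration format.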
The depositor's hits bear a star; ? = inconclusive; · = no result given; ! = a repeat was not active; [ ] = remark or other dose. A selection: hits, their analogues and other compounds. The true share with any hit is near 21%. Unless noted, calls come from the whole dose curve; as a rule, active = well fitted curve in the direction sought with a large enough effect; inconclusive = small, poorly fitted or top-dose-only effect, or another doubt; inactive = no such curve, though single readings can be large; an effect the other way counts as inactive or inconclusive. % is set by controls: 0 for no effect and ±100 for the full control effect.

SMILES	ELG1 DNA repair	TDP1 cell noCPT	Gal4-VP16 FLuc	IL-1B inflam inh	RORg inh	TDP1 cell CPT
CC(Cc1cccc(C(F)(F)F)c1)NCCOC(=O)c1ccccc1 (stereo unspecified)	-1%	18µM*!	-8%	-22	31%	?
CCOC(=O)C1CCCN(C(=O)Cn2nc(C)n3nc(-c4ccccc4)cc3c2=O)C1 (stereo unspecified)	-9%	?	-10%	12	13%	15µM*
O=C(/C=C/c1c[nH]c2ccccc12)c1ccccc1	?	?	?	5	-1%	21µM*
COc1ccccc1CNC(=O)CC1N=C2c3ccccc3N=C(SCC(=O)Nc3ccc(F)cc3)N2C1=O (stereo unspecified)	·	?	·	·	·	26µM*
FC(F)(F)c1cc(Nc2ccccc2)nc(-c2ccccn2)n1	-13%	26µM*	4.5µM*	-22	2µM*	?
Nc1c(C(=O)Nc2cccc(C(=O)O)c2)sc2nc3c(cc12)CCCC3	?	2%	3.2µM*	5	2.8µM*	1%
CC(=O)NNc1nc(-c2ccc(NC(C)=O)cc2)cs1	13%	6%	?	-7	-5%	-12%
COc1cccc(CN2CCN(Cc3cc4ccccc4[nH]3)CC2CCO)c1 (stereo unspecified)	0%	?	-7%	-11	21%	?
C=CCN(C(=O)c1cccc(N2C(=O)C3CC=CC(C)C3C2=O)c1)c1ccccc1 (stereo unspecified)	?	4.6µM*	-8%	35	27%	?
N#CCCN(Cc1ccccc1)C(=S)NC(=O)c1ccccc1	?	9.2µM*	0.71µM*	27	0.35µM*	9.2µM*
CCCCn1nnnc1C(CCSC)N1CCN(C/C=C/c2ccccc2)CC1 (stereo unspecified)	·	?	·	-26	·	?
Cc1ccc(NC(=S)NN2CCOCC2)c(C)c1	13%	7%	?	-17	11µM*	3%
CC(=O)Nc1ccc(NC(=O)c2nc(SCc3ccccc3C)ncc2Cl)cc1	·	-9%	·	·	·	-29%
CC1(C(=O)Nc2cccc3cccnc23)CCN1Cc1cccc2c1OCO2 (stereo unspecified)	·	15µM*	·	-23	·	?
Cc1cc(=O)[nH]c(NN=C2C3CC4CC(C3)CC2C4)n1	6%	17%	2%	30	-18%	-4%
CS(=O)(=O)Nc1cccc(C2=NN(C(=O)c3ccccc3)C(c3cccs3)C2)c1 (stereo unspecified)	?	?	0%	-29	-3%	21µM*
CCOC(=O)c1[nH]c(C)c(CCC(=O)Nc2cc(C)ccc2OC)c1C	·	?	·	·	·	-28%
COc1cccc(Cn2c(CNC(=O)c3cc([N+](=O)[O-])ccc3Cl)nc3cccnc32)c1	·	?	·	·	·	16µM*
COc1ccc2[nH]cc(CCNc3nc(-c4c(C)noc4C)nc4ccccc34)c2c1	·	?	7%	·	17%	?
COc1ccc(Cc2nc3ccccc3[nH]c2=O)cc1	9%	7%	8%	39	10%	-5%
CC(C)(C(=O)N1CCC1(C)C(=O)NC1Cc2ccccc2C1)c1ccccc1 (stereo unspecified)	·	21µM*	·	37	·	16µM*
O=C1C=CN(Cc2ccccc2)C(c2ccccc2)C1 (stereo unspecified)	9%	-27%	·	-5	·	?
CSc1ccccc1C(=O)Nc1nc2ccccc2c(=O)[nH]1	?	-21%	?	-2	44%	-30%
CCS(=O)(=O)Nc1cc(C(=O)N2CCC[C@H]2CO)c2c(c1)nc(-c1ccccc1)n2C	·	-5%	·	·	·	13%[9.04 µM]
CCOC(=O)COc1cccc2c(=O)n(CC(=O)NCc3ccccc3)ccc12	?	0.65µM*	-8%	49	1%	1µM*
O=C(NCc1ccco1)c1ccc(Cl)c(S(=O)(=O)N2CCc3ccccc32)c1	?	?	-29%	-51*	?	?
